This note sets out measurements from PubChem BioAssay (EPA / NIEHS).

As usually defined, the AC50 is the midpoint of the concentration-response curve, whichever way the signal moves.

Read-out in assay [1]: UDP glucuronosyltransferase (UGT1A6), UGT1A6 (gene 54578)
Nature of the assay: LTEA_HepaRG_UGT1A6: Life Technologies and Expression Analysis (LTEA) Assay for UDP glucuronosyltransferase (UGT1A6) using HepaRG (AID 2283539; active = hit-call score of the fitted dose curve at least 0.9, where 1 is the maximum; inactive = score below 0.9). As to conditions: mRNA level, 48 h; actives raise or lower the signal. The gist of the method:
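Expression was quantified by TaqMan qRT-PCR on Fluidigm arrays with ACTB/GAPDH/POLR2A normalization and bidirectional fitting against 0.5% DMSO. HepaRG cells (~100,000/well) were treated in duplicate for 48 h at eight half-log concentrations up to 100 uM in serum-free induction medium.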

Read-out in assay [2]: X-box binding protein 1 (XBP1), XBP1 (gene 7494)
Nature of the assay: LTEA_HepaRG_XBP1: Life Technologies and Expression Analysis (LTEA) Assay for X-box binding protein 1 (XBP1) using HepaRG (AID 2283540; active = hit-call score of the fitted dose curve at least 0.9, where 1 is the maximum; inactive = score below 0.9). As to conditions: mRNA level, 48 h; actives raise or lower the signal. The gist of the method: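 XBP1 transcript by qRT-PCR (housekeeping-normalized: ACTB, GAPDH, POLR2A) after 48 h chemical treatment of HepaRG cells, 8-point half-log series topping at 100 uM, vehicle 0.5% DMSO. Gain and loss of signal fitted relative to DMSO.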

Assay [3] is described as follows: LTEA_HepaRG_LDH_cytotoxicity: Cytotoxicity Assessment in the Life Technologies and Expression Analysis (LTEA) Assay (AID 2283563).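 For AC50: LDH activity released into spent culture medium as a marker of cell death.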 The gist of the method:
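LDH release into culture medium read after 48 h chemical treatment of HepaRG cells. Duplicate wells, eight-point half-log series topping at 100 uM, 0.5% DMSO vehicle and baseline.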

Assay [4] can be described thus: ATG_XTT_Cytotoxicity: Cytotoxicity Assessment in the Attagene TRANS-FACTORIAL HepG2 Assay (AID 2283584).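 For AC50: cells exposed to compound for 24 h before reading; active means loss of viability signal versus DMSO baseline.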 A digest of the protocol: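 Viability endpoint from XTT after 24 h chemical exposure of reporter-transfected human HepG2 liver cells; signal loss fitted relative to DMSO negative control.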
Assay [5] can be described thus: TOX21_p53_BLA_p2_viability: Viability Assessment in the Tox21 HCT-116 p53 Agonism Beta-lactamase Assay, Phase 2 (AID 2283591).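 Note: compound exposure lasted 16 h at 37 °C; actives lower the ATP signal meaning cytotoxicity.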 The gist of the method:
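Cytotoxicity readout: CellTiter-Glo ATP luminescence, 30 min at room temperature, after the beta-lactamase read. Cells were HCT116 exposed 16 h at 37C to compounds pin-transferred at 217-fold dilution from DMSO stocks.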

Assay [6] addresses Cellular tumor antigen p53 (Homo sapiens) (UniProt P04637). Put plainly: TOX21_p53_BLA_p2_ratio: Tox21 HCT-116 p53 Agonism Beta-lactamase Assay, Ratio, Phase 2 (AID 2283592). A digest of the protocol: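 Gain-of-signal p53 agonism was scored from the beta-lactamase FRET ratio (460/530 nm, 405 nm excitation) in HCT116 cells treated 16 h at 37C, 5% CO2, with DMSO serving as negative control and baseline.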

For assay [7] the target is unchanged. Nature of the assay: TOX21_p53_BLA_p3_ratio: Tox21 HCT-116 p53 Agonism Beta-lactamase Assay, Ratio, Phase 3 (AID 2283596). The gist of the method: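 HCT116 p53-bla cells (4000/well) given compound in DMSO (217-fold dilution) after 5 h, incubated 16 h at 37C. CCF4-AM substrate 2 h at room temperature; 460/530 nm emission ratio, gain fitted against DMSO.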
Assay [8] is described as follows: TOX21_p53_BLA_p4_viability: Viability Assessment in the Tox21 HCT-116 p53 Agonism Beta-lactamase Assay, Phase 4 (AID 2283597).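 Note: hits lower the luminescence signal meaning cytotoxicity.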 A digest of the protocol:
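Following a 16 h exposure at 37C, the treated HCT116 wells were first read for the FRET ratio. They were then lysed with CellTiter-Glo, and ATP luminescence was recorded after 30 min at room temperature.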

The target of assay [9] is Cellular tumor antigen p53 (Homo sapiens) (UniProt P04637). Nature of the assay: TOX21_p53_BLA_p5_ratio: Tox21 HCT-116 p53 Agonism Beta-lactamase Assay, Ratio, Phase 5 (AID 2283599). The gist of the method: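 Beta-lactamase reporter ratio (blue 460 nm over green 530 nm, 405 nm excitation) after 2 h CCF4-AM loading, in HCT-116 cells exposed 16 h at 37 C to compounds pinned at 217-fold dilution. Increases relative to DMSO baseline scored.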

Assay [10] is described as follows: TOX21_p53_BLA_p3_viability: Viability Assessment in the Tox21 HCT-116 p53 Agonism Beta-lactamase Assay, Phase 3 (AID 2283593).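 Note: cells exposed to compound for 16 h before reading.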 A digest of the protocol:
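Cellular ATP was quantified by CellTiter-Glo luminescence, read after 30 min at room temperature. Beforehand, HCT116 cells (4000/well) received compound 5 h post-seeding, 217-fold diluted from DMSO, then incubated 16 h at 37C.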

The structures appear in SMILES notation. Where “and” joins values, the source holds several entries; their conditions need not be identical. Equal entries are not always repeated. Inconclusive results are not listed. More than one record can exist for a structure, and the calls need not agree. Calls of active or inactive are those of the source. Rule for the calls, unless noted: active = hit-call score of the fitted dose curve at least 0.9, where 1 is the maximum; inconclusive = response in the unintended direction; inactive = score below 0.9.

Chain of Cellular tumor antigen p53 (Homo sapiens) (P04637 whole entry, looked up): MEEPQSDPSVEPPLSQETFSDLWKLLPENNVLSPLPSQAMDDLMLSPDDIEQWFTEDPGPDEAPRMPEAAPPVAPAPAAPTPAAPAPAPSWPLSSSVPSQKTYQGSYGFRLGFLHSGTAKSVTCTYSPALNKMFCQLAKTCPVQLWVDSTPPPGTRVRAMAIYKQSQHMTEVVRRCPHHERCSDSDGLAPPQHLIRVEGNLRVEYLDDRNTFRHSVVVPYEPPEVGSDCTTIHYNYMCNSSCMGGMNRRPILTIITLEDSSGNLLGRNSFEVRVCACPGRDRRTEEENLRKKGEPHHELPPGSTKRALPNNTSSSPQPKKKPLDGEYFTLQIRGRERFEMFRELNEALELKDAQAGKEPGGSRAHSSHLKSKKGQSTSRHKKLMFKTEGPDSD

For `O=C(O)c1ccccc1C(c1ccc(O)cc1)c1ccc(O)cc1`, the compound was classed as inactive in assay [1], in assay [2] and in assay [3].
With `CCC(=C(c1ccc(O)cc1)c1ccc(OCCN(C)C)cc1)c1ccccc1`, the compound was called inactive in assay [1] and in [2]. Further, the AC50 in assay [3] was 80.5 µM (active); in [4], 18.4 µM (active) and 34.2 µM (active) and 6.67 µM (active).
Take `COC(=O)CCCCC(=O)OC`: the outcome in [1], in assay [2], in [3], in assay [4], in assay [5] and in [6] was inactive. The result in [7], in [8] and in assay [9] was inactive.
Take `O=[N+]([O-])c1ccc(O)cc1`: the call in assay [1], in assay [2], in assay [3], in [4], in [5] and in assay [6] was inactive. The result in assay [7], in assay [8] and in assay [9] was inactive.
Turning to `c1ccc2c(c1)ccc1ccccc12`, the outcome in assay [1], in [2], in assay [3], in assay [4], in assay [5] and in [6] was inactive. The result in assay [7] and in assay [8] was inactive.
As to `C#C[C@]1(O)CC[C@H]2[C@@H]3CCC4=CC(=O)CC[C@@H]4[C@H]3CC[C@@]21C`, the compound was classed as inactive in assay [1], in [2], in assay [3] and in assay [4].
For the compound `CC#C[C@]1(O)CC[C@H]2[C@@H]3CCC4=CC(=O)CCC4=C3[C@@H](c3ccc(N(C)C)cc3)C[C@@]21C`, the concentration at half-maximal activity (AC50) in [1] was 79.8 µM (active); in [2], 53.4 µM (active); in assay [3], 11.5 µM (active); in [6] it was 45.2 µM (active) and 19.9 µM (active); in assay [7] it was 20.1 µM (active); in [9], 72.6 µM (active) and 22 µM (active). Moreover, the compound was called inactive in [4], in assay [5], in assay [7] and in [8].
Consider `Cc1oc(-c2ccccc2)nc1CCOc1ccc(C[C@H](Nc2ccccc2C(=O)c2ccccc2)C(=O)O)cc1`, for which the half-maximal activity concentration (AC50) is 16.8 µM (active) in assay [1]; 28.7 µM (active) in [3]; 7.33 µM (active) in assay [5]; 72.3 µM (active) in assay [6]; 39.9 µM (active) in assay [7]; 6.19 µM (active) in [8]. In [9], the AC50 is 56 µM (active). The compound was called inactive in [2] and in assay [4].
As to `O=C(O)Cc1cc(I)c(Oc2cc(I)c(O)c(I)c2)c(I)c1`, the AC50 in assay [1] is 62.2 µM (active); in [3], 61.9 µM (active); in assay [5] it was 24.1 µM (active); in [7], 28.2 µM (active); in assay [8], 30.9 µM (active); in assay [9] it was 30.6 µM (active). Further, the compound was classed as inactive in [2], in assay [4] and in [6].
Turning to `CCCCC(CC)COC(=O)CCCCC(=O)OCc1ccccc1` (stereo not given), the call in assay [1], in assay [2], in assay [3], in [4], in [5] and in assay [6] was inactive. In assay [7], the result was inactive.
Regarding `CCOC(=O)CC(O)(CC(=O)OCC)C(=O)OCC`, the compound was called inactive in assay [1], in [2], in [3], in assay [4], in [5] and in assay [6].
On to `CCCOC(=O)c1ccc(O)cc1`, for which the call in assay [1], in assay [2], in [3], in [4], in assay [5] and in [6] was inactive. In addition, the outcome in assay [7], in assay [8] and in assay [9] was inactive.
For `Oc1cccc(O)c1`, the compound was classed as inactive in [1], in assay [2], in assay [3], in assay [4], in assay [5] and in [6]. Further, the result in assay [7], in assay [8] and in [9] was inactive.
`O=c1c(-c2ccc(O)cc2)coc2cc(O)ccc12`: the outcome in [1], in [2], in [3], in assay [4], in assay [5] and in assay [6] was inactive. The compound was classed as inactive in assay [10], in assay [7], in [8] and in [9].
Turning to `CC(=O)CC(C)(C)O`, the result in [1], in [2], in assay [3], in assay [4], in assay [5] and in assay [6] was inactive. Also, the result in [7] and in assay [9] was inactive.
For `OC1CCC(C2CCCCC2)CC1` (stereo not given), the call in assay [1], in assay [2], in assay [3], in assay [4], in assay [5] and in assay [6] was inactive. Moreover, the outcome in assay [7] and in assay [9] was inactive.
With `OCCC(F)(F)C(F)(F)C(F)(F)C(F)(F)C(F)(F)C(F)(F)C(F)(F)C(F)(F)F`, the compound was classed as inactive in assay [1], in [2], in assay [3], in assay [4], in assay [5] and in assay [6]. For the same compound, the result in [7] and in assay [9] was inactive.
